# Where a name gives a salt, the structure may show the parent alone.
# Key:
# Test in all cases: Euclidean distance of Cell Painting phenotypic profile (signed KS, 77 features) to DMSO centroid (dimensionless distance); higher = stronger phenotypic change vs DMSO (phenoactivity)
# Conditions in all cases: 48 h; 5 or 10 uM (library dependent)
# 786-O = system: 786-O
# How it was run: (§1)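 Phenoactivity is computed as Euclidean distance to the median vehicle profile. The profiles, drawn from 77 Harmony features scored as signed Kolmogorov-Smirnov statistics versus same-plate vehicle wells, were corrected for plate position, correlation-weighted and replicate-averaged at the top dose. Stained cells were imaged confocally at 20X (9 fields/well) after 48 h with library compounds at 10 or 5 uM, 0.1% DMSO final, in five cancer lines and a healthy fibroblast line.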
# A549 = system: A549
# How it was run: as §1
# DU145 = system: DU145
# How it was run: as §1
# FB = system: FB
# How it was run: as §1
# HEPG2 = system: HEPG2
# How it was run: as §1
# OVCAR4 = system: OVCAR4
# How it was run: as §1
SMILES,Euclidean distance (786-O),Euclidean distance (A549),Euclidean distance (DU145),Euclidean distance (FB),Euclidean distance (HEPG2),Euclidean distance (OVCAR4)
COC(=O)C1=CCCN(C)C1 [Arecoline],0.942,1.44,0.841,1.01,0.762,0.957
O=c1c2ccccc2[se]n1-c1ccccc1 [Ebselen],1.37,1.48,1.01,1.16,0.769,1.42
CC1(C)S[C@@H]2[C@H](N)C(=O)N2[C@H]1C(=O)O [6-Aminopenicillanic acid],1.51,0.648,1.01,0.903,0.75,1.5
Cc1cccc(Cc2c[nH]cn2)c1C [Detomidine HCl],1.46,0.895,1.16,0.994,1.89,1.34
C[C@@]12N[C@@H](Cc3ccccc31)c1ccccc12 [(-)-MK 801 Maleate],1,1.63,1.84,3.8,1.69,4.43
Clc1ccc(C(OCCN2CCCCC2)c2ccccc2)cc1 (centres undefined) [Cloperastine hydrochloride],0.838,1.16,1.16,0.914,1.43,1.16
C#C[C@]1(O)C=C[C@H]2[C@@H]3CCC4=CC(=O)CC[C@@H]4[C@H]3CC[C@@]21CC [Gestodene],1.29,0.869,2.08,1.08,2.49,1.33
CC[C@@H]1/C=C/C=C/C[C@H](C)[C@H](O)[C@](C)(O)C(=O)[C@H](C)[C@@H](O)[C@H](C)C(=O)[C@H](C)[C@@H](O)[C@H](C)/C=C/C(=O)O[C@H]2[C@@H](C)[C@@H](CC1)O[C@@]1(CC[C@@H](C)[C@@H](C[C@H](C)O)O1)[C@@H]2C [Oligomycin A],1.81,2.18,1.46,0.998,3.19,1.22
C=C[C@H]1CN2CC[C@H]1C[C@H]2[C@H](O)c1ccnc2ccccc12 [Cinchonidine],1.49,0.828,1.16,1.09,0.521,1.1
C[C@]12CC[C@H](O)CC1=CC[C@@H]1[C@@H]2CC[C@]2(C)C(=O)CC[C@@H]12 [Dehydroepiandrosterone (DHEA)],0.908,0.827,1.46,1.11,1.12,1.16
C=C(C)[C@H]1Cc2c(ccc3c2O[C@@H]2COc4cc(OC)c(OC)cc4[C@@H]2C3=O)O1 [Rotenone (Barbasco)],2.48,2.97,3.54,2.77,2.94,2.89
CN1[C@@H]2CC[C@H]1C[C@@H](OC(=O)C(CO)c1ccccc1)C2 (some centres undefined) [Atropine sulfate monohydrate],0.718,0.691,0.677,0.688,0.719,1.53
O=c1ccc2cc(O[C@@H]3O[C@H](CO)[C@@H](O)[C@H](O)[C@H]3O)c(O)cc2o1 [Esculin],0.808,0.729,0.922,0.993,0.624,1.29
O=P1(N(CCCl)CCCl)NCCCO1 (centres undefined) [Cyclophosphamide Monohydrate],1.18,0.863,1.62,0.969,2.05,1.07
Oc1cccc2cccnc12 [8-Hydroxyquinoline],4.55,1.4,2.11,6.09,1.99,1.56
N.N.[Cl][Pt][Cl] [Cisplatin],1.62,1.39,0.914,0.888,1.55,0.788
C=C(C)[C@@H]1[C@H]2OC(=O)[C@@H]1[C@]1(O)C[C@H]3O[C@]34C(=O)O[C@H]2[C@]14C [Picrotoxinin],1.37,1.86,0.846,0.954,0.815,1.26
COC(=O)[C@@H](N)CCCNC(=N)N[N+](=O)[O-],0.931,1.3,0.775,1.29,0.551,0.995
Cc1ncc(CNC(=O)N(CCCl)N=O)c(N)n1 [Nimustine Hydrochloride],1.62,0.894,0.692,0.831,0.722,0.918
C=CCC(C(=O)NC(N)=O)C(C)C (centres undefined) [Apronal],1.22,0.684,1.07,0.907,0.938,1.09
CN1C[C@H](C(=O)N[C@]2(C)O[C@@]3(O)[C@@H]4CCCN4C(=O)[C@H](Cc4ccccc4)N3C2=O)C[C@@H]2c3cccc4[nH]cc(c34)C[C@H]21 [Dihydroergotamine Mesylate],1.1,1.93,0.862,1.05,1.1,1.25
CCOC(=O)c1cncn1[C@H](C)c1ccccc1 [Etomidate],2.62,1.77,2.36,2.6,1.08,1.9
Cc1cc(SCc2sc(-c3ccc(C(F)(F)F)c(F)c3)nc2C)ccc1OCC(=O)O,0.634,1.17,0.823,1.08,2.24,0.807
CC(C)C(Br)C(=O)NC(N)=O (centres undefined) [Bromisoval],1.54,0.435,2.15,0.988,0.659,0.646
